# The antibiotic and cytotoxicity screens of Wong et al. (2023)
# Screen size: about 39,000 compounds; about 1,500 (3.8%) were called active. Many of the other results were omitted from the sample, so actives are more common in it than they were.
# Test system: HSkMC (human skeletal muscle cells)
# Assay: cytotoxicity call (relative viability < 0.9)
# Details: 10 µM
row,SMILES,cytotoxicity call
1,C[C@@H]1CCCCO[C@@H](CN(C)Cc2ccc(C(=O)O)cc2)[C@@H](C)CN([C@H](C)CO)C(=O)c2cc(NC(=O)CCC(F)(F)F)ccc2O1,inactive
2,CC(C)NC(=O)N(C)C[C@@H]1Oc2ccc(NC(=O)C3CCCCC3)cc2C(=O)N([C@H](C)CO)C[C@@H]1C,inactive
3,CC(C)NC(=O)Nc1ccc2c(c1)CC(=O)N([C@H](C)CO)C[C@H](C)[C@H](CN(C)S(=O)(=O)c1cn(C)cn1)O2,inactive
4,O=C(NCCO)c1cc2ccccc2oc1=O,inactive
5,COc1ccc(CN(C)C[C@H]2OCCCC[C@@H](C)Oc3ccc(NS(=O)(=O)c4ccc(F)cc4)cc3C(=O)N([C@@H](C)CO)C[C@@H]2C)cc1,inactive
6,C[C@H](CO)N1C[C@H](C)[C@H](CN(C)C(=O)Nc2ccccc2C(F)(F)F)OCc2cnnn2CCCC1=O,inactive
7,CCCCCCCCCCCCC[N+](C)(C)Cc1ccccc1,inactive
8,C=C(NC(=O)C(=C)NC(=O)c1csc(C2=NC3c4csc(n4)C4NC(=O)c5csc(n5)C(C(C)(O)C(C)O)NC(=O)C5CSC(=N5)C(=CC)NC(=O)C(C(C)O)NC(=O)c5csc(n5)C3(CC2)NC(=O)C(C)NC(=O)C(=C)NC(=O)C(C)NC(=O)C(C(C)CC)NC2C=Cc3c(C(C)O)cc(nc3C2O)C(=O)OC4C)n1)C(N)=O (stereo unspecified),inactive
9,COc1ccc(CN(C)C[C@H]2OCCCC[C@@H](C)Oc3ccc(NC(=O)Nc4cccc5ccccc45)cc3C(=O)N([C@@H](C)CO)C[C@H]2C)cc1,active
10,COc1ccc(CN(C)C[C@@H]2OCCCC[C@H](C)Oc3ccc(NC(=O)Nc4cccc5ccccc45)cc3C(=O)N([C@@H](C)CO)C[C@@H]2C)cc1,active
11,C[C@@H]1CN([C@H](C)CO)C(=O)c2cc(NS(=O)(=O)c3ccccc3)ccc2O[C@@H](C)CCCCO[C@@H]1CN(C)Cc1ccc2c(c1)OCO2,inactive
12,COc1ccc(NC(=O)N(C)C[C@@H]2Oc3ccc(NC(=O)CCCN(C)C)cc3CC(=O)N([C@H](C)CO)C[C@H]2C)cc1,inactive
13,C[C@H](CO)N1C[C@H](C)[C@H](CN(C)C(=O)Cc2ccncc2)Oc2cc(C#CC3(O)CCCC3)ccc2S1(=O)=O,inactive
14,O=C(C[C@@H]1C[C@H]2c3cc(NC(=O)Nc4ccc(C(F)(F)F)cc4)ccc3O[C@H]2[C@@H](CO)O1)NCc1cc(F)ccc1F,inactive
15,C[C@@H]1CCCCO[C@@H](CN(C)C(=O)C2CCCCC2)[C@@H](C)CN([C@H](C)CO)C(=O)c2cc(NS(=O)(=O)c3ccc(Cl)cc3)ccc2O1,active
16,C[C@H]1CN([C@@H](C)CO)C(=O)c2cc(NC(=O)Nc3ccc(F)cc3)ccc2O[C@H]1CN(C)Cc1ccc(Oc2ccccc2)cc1,inactive
17,C[C@@H]1CN([C@@H](C)CO)C(=O)Cc2cc(NC(=O)Nc3ccc(C(F)(F)F)cc3)ccc2O[C@@H]1CN(C)Cc1ccccc1,active
18,COc1ccc([Si](C)(C)[C@H]2[C@H](CC(=O)N(CCO)Cc3ccccc3)O[C@@]3(C(=O)N(C)c4c(Br)cc(C)cc43)[C@@H]2C)cc1,inactive
19,COc1ncc(NC(=O)C2CC2)c(OC)n1,inactive
20,COc1cccc(CNC(=O)c2cc3c(c(-c4cccc(-c5ccc(C#N)cc5)c4)n2)[C@H](CCO)N([S@@](=O)C(C)(C)C)C3)c1,inactive
21,C=CCNC(=O)[C@H]1[C@@H]2C(=O)O[C@@H](c3ccccc3)[C@@H](c3ccccc3)N2[C@@H](c2ccc(O)cc2)[C@]12C(=O)Nc1ccc(C#Cc3ccc(OC)cc3)cc12,inactive

row,SMILES,cytotoxicity call
1,C[C@@H]1CN([C@H](C)CO)C(=O)c2cc(NC(=O)Nc3ccc(C(F)(F)F)cc3)ccc2O[C@H]1CN(C)C(=O)Nc1ccc(F)cc1,inactive
2,C[C@@H]1CN([C@H](C)CO)C(=O)c2cc(NC(=O)CCCCCC(=O)Nc3ccccc3N)ccc2O[C@@H]1CN(C)C(=O)Nc1ccccc1,inactive
3,C[C@H]1CN([C@@H](C)CO)C(=O)Cc2cc(NC(=O)Nc3ccc(C(F)(F)F)cc3)ccc2O[C@H]1CN(C)Cc1ccc(Cl)c(Cl)c1,active
4,COc1ccc(NC(=O)Nc2ccc3c(c2)C(=O)N([C@@H](C)CO)C[C@H](C)[C@@H](CN(C)C(=O)c2ccccc2)OCCCC[C@H](C)O3)cc1,inactive
5,CN1C(=O)c2cc(NC(=O)c3ccc(C(F)(F)F)cc3)ccc2OC[C@@H]2O[C@H](CC(=O)NC3Cc4ccccc4C3)CC[C@@H]21,inactive
6,C[C@@H]1CN([C@H](C)CO)C(=O)c2cc(NC(=O)Nc3ccccc3)ccc2O[C@H]1CN(C)Cc1ccc(Oc2ccccc2)cc1,inactive
7,C[C@@H]1CN([C@H](C)CO)C(=O)Cc2cc(NC(=O)Nc3ccc(C(F)(F)F)cc3)ccc2O[C@H]1CN(C)C(=O)Nc1ccc(F)cc1,inactive
8,COc1ccc(CN(C)C[C@H]2Oc3c(NS(=O)(=O)c4cn(C)cn4)cccc3C(=O)N([C@H](C)CO)C[C@H]2C)cc1,inactive
9,OC[C@H]1O[C@@H](n2cnc3c(NCc4ccco4)ncnc32)[C@H](O)[C@@H]1O,inactive
10,C[C@@H]1CCCCO[C@@H](CN(C)Cc2ccc(Cl)c(Cl)c2)[C@H](C)CN([C@H](C)CO)C(=O)c2cc(NC(=O)CCC(F)(F)F)ccc2O1,inactive
11,C[C@H]1CCCCO[C@@H](CN(C)Cc2ccc(C(F)(F)F)cc2)[C@@H](C)CN([C@@H](C)CO)C(=O)c2cc(NS(=O)(=O)c3ccc(F)cc3)ccc2O1,inactive
12,COc1ccc(S(=O)(=O)Nc2ccc3c(c2)CC(=O)N([C@@H](C)CO)C[C@H](C)[C@H](CN(C)S(=O)(=O)c2ccc(F)cc2)O3)cc1,inactive
13,C[C@@H]1CN([C@H](C)CO)S(=O)(=O)c2ccc(C#CC3CC3)cc2O[C@@H]1CN(C)Cc1ccc(F)cc1,inactive
14,C[C@@H]1CN([C@@H](C)CO)C(=O)Cc2cc(NC(=O)NC3CCCCC3)ccc2O[C@H]1CN(C)Cc1ccc(Cl)c(Cl)c1,inactive
15,C[C@@H]1CN([C@@H](C)CO)C(=O)Cc2cc(NS(=O)(=O)c3ccccc3)ccc2O[C@@H]1CN(C)Cc1ccc(Oc2ccccc2)cc1,active
16,COc1ccccc1S(=O)(=O)N[C@@H]1CC[C@H](CCNC(=O)C2CC2)O[C@H]1CO,inactive
17,COc1ccc(S(=O)(=O)N(C)C[C@H]2Oc3ccc(N(C)C)cc3C(=O)N([C@@H](C)CO)C[C@@H]2C)cc1,inactive
18,O=C(C[C@H]1C[C@@H]2c3cc(NS(=O)(=O)c4ccc(F)cc4)ccc3O[C@@H]2[C@H](CO)O1)NCc1cccnc1,inactive
19,C[C@@H]1CN([C@H](C)CO)C(=O)c2cc(NC(=O)Nc3cccc4ccccc34)ccc2O[C@@H]1CN(C)C(=O)Nc1ccc2c(c1)OCO2,inactive
20,C[C@@H]1CN([C@@H](C)CO)C(=O)c2cc(NC(=O)NC3CCCCC3)ccc2O[C@@H]1CN(C)Cc1ccc(-c2ccccc2)cc1,active
